# IL-1B inflam inh = inflammasome signaling inhibition, IL-1 beta readout; THP-1 LPS/ATP IL-1B secretion, AlphaLISA, 16 h; hits give low values; activity change, % at 57.5 µM; 360,000 compounds, 4.7% hits; AID 743279; in the data active means activity change below about -50%; inconclusive means mostly about -30% to -49%
#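 THP-1 cells pretreated 1 hr with compounds (up to 57.5 uM final), then stimulated with LPS (250 ng/mL final) plus ATP (1.25 mM final); secreted IL-1B measured by AlphaLISA after 16 hr, decreased signal indicating inhibition.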
# DT40 TDP1 CPT = DT40-hTDP1 cell growth loss with CPT; chicken DT40 Tdp1-/-;hTDP1 cells + 20 nM CPT, ATP luminescence, 48 h; Potency, µM (doses to about 46.2 µM), for inactives: top-dose activity change, negative = growth inhibition, usual class: inhibitors; 420,000 compounds, 12% hits; AID 686979; further: potency means the concentration at half of the fitted maximal effect; nearly all actives have a fitted effect of over 55% in size
#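 Chicken DT40 Tdp1-/- cells complemented with human TDP1, 400 cells/well, exposed to compounds plus 20 nM camptothecin for at least 48 h at 37 C; viability read as ATP content by CellTiter-Glo luminescence.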
# TDP1 cell noCPT = qHTS for Inhibitors of human tyrosyl-DNA phosphodiesterase 1 (TDP1): qHTS in cells in absence of CPT. Potency, µM (titrated, usually from 46.2 µM), inactives show top-dose activity change, negative = growth inhibition, actives largely listed as inhibitors. DT40 Tdp1-/- hTDP1 cells, no CPT, ATP luminescence, 48 h. AID 686978, 2013. 420,000 compounds, 15% hits; further: potency means the concentration at half of the fitted maximal effect; nearly all actives have a fitted effect of over 55% in size
#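 DT40 Tdp1-/-;hTDP1 cells, no CPT (DMSO vehicle only), 400 cells/well; compounds pin-transferred; ≥48 hr, 37 °C; CellTiter-Glo 30 min RT dark, luminescence read.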
# HT1080-NT tox = kills 2HG-producing HT-1080-NT fibrosarcoma cells | HT-1080-NT fibrosarcoma viability, CellTiter-Glo ATP luminescence, 48 h | Potency, µM (highest dose often 46.1 µM), for inactives: at the highest dose activity, negative = less viability, usual class: cytotoxic | 360,000 compounds, 1.6% hits | AID 686970;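 further: NT is the 2HG producing partner of a matched IDH1 knockdown line; potency means the concentration at half of the fitted maximal effect; 0% = DMSO-treated cells and -100% = media-only wells without cells; nearly all actives have a fitted effect of over 55% in size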
#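 Fibrosarcoma NT cells, 750 per well in 5% FBS RPMI, were exposed to compound for 48 hours. Viability: CellTiter-Glo luminescence.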
# ELG1 DNA repair = blocks ELG1-dependent DNA repair in HEK293T cells; HEK293T ELG1-luciferase reporter, luminescence, 16 h; DNA damage induced by 5-fluorouridine; Potency, µM (series often up to 46.1 µM), inactives show at the top dose activity change, negative = inhibition, usual class: inhibitors; 330,000 compounds, 2.3% hits; further: potency means the concentration at half of the fitted maximal effect; nearly all actives have a fitted effect of over 55% in size
#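 Overnight (16 hr) co-exposure of 2,000 cells/well to 5-fluorouridine and compound at 37 °C preceded detection. Luciferase was quantified via ONE-Glo luminescence; loss of signal denotes inhibition.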
# HT1080 IDH1KD tx = HT-1080 IDH1 knockdown cell toxicity (counter line). HT-1080 IDH1 knockdown viability, ATP luminescence, 48 h. Potency, µM (top dose mostly 46.1 µM), for inactives: top-dose activity, negative = toxicity, actives largely listed as cytotoxic. 360,000 compounds, 2% hits. AID 686971;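 further: potency means the concentration at half of the fitted maximal effect; 0% = DMSO wells and -100% = cell-free medium wells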
#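 Cytotoxicity counter-line: IDH1KD HT-1080, 48 h, CellTiter-Glo. Curves classed by r2, magnitude and activity.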
# The depositor's hits bear a star; ? = inconclusive; . = not tested or not shown; [ ] = dose if it differs, or a comment. In the library only some 19% were active in any assay of this set; here they are far more common. Unless noted, the call rests on the fitted dose curve; in most records, active means well fitted curve in the direction sought with a large enough effect; inconclusive means small, poorly fitted or top-dose-only effect, or another doubt; inactive means no such curve, though single readings can be large; an effect the other way counts as inactive or inconclusive. Unless noted, on the % scale 0 is the no-effect control and ±100 the full control effect.
SMILES,IL-1B inflam inh,DT40 TDP1 CPT,TDP1 cell noCPT,HT1080-NT tox,ELG1 DNA repair,HT1080 IDH1KD tx
Cc1ccc(-c2nc(N/N=C/c3cccc([N+](=O)[O-])c3)c3ccccc3n2)cc1,13,13µM*,15µM*,-2%,?,11%
Cc1ccc(C)c(OCCNc2ncccc2[N+](=O)[O-])c1,0,?,?,-2%,5%,7%
COCCn1c(SCC(=O)Nc2cccc(S(N)(=O)=O)c2)nc2cc(Cl)ccc2c1=O,-68*,15µM*,18µM*,-9%,?,-23%
CC(C)CN(C(=O)COc1ccc([N+](=O)[O-])cc1)c1c(N)n(CC(C)C)c(=O)[nH]c1=O,-5,-10%,-7%,-1%[9.24 µM],1%,4%
CCCN(C(=O)Cn1ncc2c1-c1ccccc1OC2)c1cccc(C)c1,.,?,16µM*,.,.,.
CCC(C(=O)NCCCN1CC(C)CC(C)C1)n1nc(C)c2sc3ccccc3c2c1=O (stereo not drawn),?,?,?,-9%,3%,-2%
O=C1S/C(=C\C=C\c2ccco2)C(=O)N1c1ccc(O)cc1,-97*,18µM*,?,?,?,?
CCN1C=C(C(C)=O)C(=O)CC1,2,-20%,-2%,4%,.,9%
CCCCCCSc1ccc([C@@H]2[C@H]3C(=O)N(CC)C(=O)[C@H]3[C@]3(C(=O)OC)CCCCN23)cc1OC,-6,21µM*,?,17%,-1%,2%
COc1ccc2c(c1)c(C(=O)OCCN(C)C)c(C)n2C,-69*,-14%,?,-10%,?,-2%
Cc1ccc(NC(=O)CCN2C(=O)NC3(CCCC3)C2=O)cc1S(=O)(=O)N1CCOCC1,4,3%,1%,5%,8%,-5%
COc1ccc2nc(N/C(N)=N/C(=S)Nc3c(C)cccc3C)nc(C)c2c1,-63*,16µM*,21µM*,-6%,-4%,1%
c1ccc(CCCNCCCn2cnc3c(OCc4ccccc4)ncnc32)cc1,-86*,10µM*,12µM*,-23%,.,?
O=C1[C@H]2[C@@H](c3ccc(F)cc3)N3C(=O)N(c4cccc(Cl)c4)C(=O)[C@@]3(Cc3ccccc3)[C@H]2C(=O)N1C1CCCCC1,-50*,?,?,-19%,-18%,-3%
COC(=O)C[C@H]1C[C@H]2c3cc(NS(=O)(=O)c4ccc(OC)cc4)ccc3O[C@H]2[C@H](CO)O1,10,?,?,8%,.,-1%
O=C(CSc1nc(C2CC2)nc2ccccc12)N1CCc2ccccc21,-11,-16%,-8%,-15%,.,-5%
COc1ccccc1C(=O)N1CCC(c2noc(-c3ccc(S(=O)(=O)N4CCCC4)cc3)n2)CC1,.,23µM*,16µM*,.,.,.
CCNNC(=O)C(O)(Cc1ccccc1)Cc1ccccc1,29,-13%,-2%,?,7%,12%
COc1ccc(C(C)(NC(C)=O)c2nc(-c3cccc(F)c3)cs2)cc1 (stereo not drawn),-17,?,?,9%,.,2%
COC(=O)C1CCN(C(=O)CSc2nc3ccc(OC)cc3[nH]2)CC1,-64*,-1%,-18%,9%,0%,12%
O=c1cc(CSc2ccccc2)[nH]c2ccccc12,15,26µM*,?,-1%,12µM*,7%
